tested on: Plasmodium falciparum; experiment: GSK_TCMDC: Inhibition of Plasmodium falciparum 3D7 in whole red blood cells, using parasite LDH activity as an index of growth. Test compounds present at 2uM; assay type: functional

Compound | Inhibition
COc1cc(N(Cc2ccccc2C)S(=O)(=O)Cc2ccccc2[N+](=O)[O-])c(OC)cc1Cl | 94%
CCCC(C)Nc1nc(C)cc(N[C@@H](CC(C)C)C(=O)Nc2ccc(OC)cc2)n1.O=C(O)C(F)(F)F (some centres undefined) | 98%
CCOC(=O)NC1=NC(C)(C)N(OCc2ccc(Cl)c(Cl)c2)C(NC(=O)OCC)=N1 | 98%

tested on: Plasmodium falciparum; experiment: GSK_TCMDC: Inhibition of Plasmodium falciparum Dd2 in whole red blood cells, using parasite LDH activity as an index of growth. Test compounds present at 2uM; assay type: functional

Compound | Inhibition
Nc1nc2c(ncn2OC[C@H]2COP(=O)([O-])CO2)c(=O)[nH]1.[Na+] | 32%
Cl.O=S(=O)(Nc1cc2c(cc1O)CCN(C1CCC1)CC2)c1ccc(-c2ccc(F)cc2)cc1 | 99%
Cc1cc(N(CCCN(C)C)Cc2cc(F)cc(F)c2)nc(Nc2ccc(Cl)cc2)n1 | 97%
Cc1ccc(Nc2nccc(Nc3ccc4c(c3)nc(Nc3cc(C(C)(C)C)on3)n4C)n2)cc1S(C)(=O)=O | 99%
COc1ccc(NC(=O)[C@H](Cc2ccccc2)Nc2cc(C)nc(NCCc3cccnc3)n2)cc1.O=C(O)C(F)(F)F | 5%
Cc1cc(NCc2ccccc2)nc(NCc2ccccc2)n1 | 18%
O=C(Nc1cccc(CN2CCN(C(=O)c3cccc(Cl)c3)CC2)c1)c1cccs1.O=C(O)C(F)(F)F | 94%
CCOC(=O)c1ccc(NC(=O)Nc2ccc(Cn3ncc(N4CCCNCC4)c(Cl)c3=O)cc2)cc1.O=C(O)C(F)(F)F | 58%
Fc1ccccc1C=NN=c1cc[nH]c2ccc(C(F)(F)F)cc12 | 61%
OC1=C2C(=Nc3ccccc3SC2c2ccccc2)c2ccccc21 (centres undefined) | 94%
COc1ccc(NC(=O)c2ccc(Br)c(C)c2)cc1N1CCN(CCCc2c[nH]c3ccccc23)CC1 | 64%

Reference: ChEMBL document CHEMBL1157539, “Thousands of chemical starting points for antimalarial lead identification” (Nature, 2010)
